# Tau fluor counter: counter-screen for tau fibril formation inhibitors. tau K18 P301L Alexa594 fluorescence, heparin fibrillization. Potency, µM (series often up to 57.7 µM), for the others: at the highest dose activity change, negative = decrease. 280,000 compounds, 0.93% hits; further: nearly all actives have a fitted effect of over 55% in size
#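 Human K18 P301L tau (15 uM unlabeled plus 0.24 uM Alexa 594-labeled, final) in 100 mM sodium acetate pH 7 was mixed with compound and 20 uM heparin and incubated 6 hr at 37 C.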
# RORgamma inh: inhibitors of mouse ROR gamma transcriptional activity; P51450; Drosophila S2 Gal4-RORgamma UAS-luciferase reporter, 20 h; Potency, µM (highest dose often 53.6 µM), without a hit: at the top dose activity change, negative = inhibition, usual class: inhibitors; 310,000 compounds, 5.4% hits; further: nearly all actives have a fitted effect of over 60% in size
# Target sequence (P51450 whole entry, looked up, the tested form may be a part): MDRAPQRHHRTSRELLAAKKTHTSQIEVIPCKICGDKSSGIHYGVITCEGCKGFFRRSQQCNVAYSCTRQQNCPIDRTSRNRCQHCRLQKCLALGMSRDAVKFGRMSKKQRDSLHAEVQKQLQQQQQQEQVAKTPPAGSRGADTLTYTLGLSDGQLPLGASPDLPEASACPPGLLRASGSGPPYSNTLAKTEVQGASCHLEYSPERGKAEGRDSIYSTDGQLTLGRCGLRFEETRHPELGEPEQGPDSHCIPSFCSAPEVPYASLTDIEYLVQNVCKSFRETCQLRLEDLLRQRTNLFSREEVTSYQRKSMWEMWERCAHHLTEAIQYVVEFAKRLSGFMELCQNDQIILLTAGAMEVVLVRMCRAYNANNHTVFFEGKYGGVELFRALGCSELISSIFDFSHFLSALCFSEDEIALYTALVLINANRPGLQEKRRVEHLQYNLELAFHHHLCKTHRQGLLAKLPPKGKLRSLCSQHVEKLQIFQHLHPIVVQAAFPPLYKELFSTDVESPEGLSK
#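 ROR gamma transcriptional activity was tracked as Gal4-UAS luciferase output in stably transfected Drosophila Schneider cells, with compound added 1 hr before 700 uM copper sulfate induction and a 20 hr ambient-temperature incubation.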
# Gal4-VP16 FLuc: counter-screen for ROR gamma inhibitors: Gal4-VP16 reporter. 310,000 compounds, 3.5% hits. Drosophila S2 Gal4-VP16 UAS-luciferase, luminescence, 20 h. Potency, µM (top dose mostly 53.6 µM), for the others: at the highest dose activity, negative = inhibition, actives largely listed as inhibitors;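 further: Gal4-VP16 expression switched on by copper sulfate through the metallothionein promoter; nearly all actives have a fitted effect of over 50% in size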
# Tau fibril ThT: tau fibrillization inhibition (ThT binding); P10636; recombinant tau K18 P301L, heparin-induced fibrillization, ThT fluorescence; Potency, µM (series often up to 57.4 µM), without a hit: at the highest dose activity, negative = inhibition, hits mostly inhibitors; 270,000 compounds, 2.1% hits; AID 1460; further: nearly all actives have a fitted effect of over 55% in size
# Target sequence (P10636 561-689 P618L limits assumed): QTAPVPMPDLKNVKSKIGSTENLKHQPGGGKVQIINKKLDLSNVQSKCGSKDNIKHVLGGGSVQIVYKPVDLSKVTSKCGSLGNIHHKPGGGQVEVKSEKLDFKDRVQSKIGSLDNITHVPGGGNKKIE
#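 Fibril formation assay: tau K18 P301L at 15 uM with trace Alexa 594 label, heparin inducer 20 uM, pH 7 sodium acetate buffer, 37 C for 6 hr; endpoint ThT signal.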
# Tau FP inhib: blocks human tau fibril formation measured by polarization; AID 1468; P10636; Potency, µM (titrated, usually from 57.7 µM), inactives show at the top dose activity, negative = inhibition, most hits filed as inhibitors; K18 P301L tau heparin fibrillization, Alexa594 FP, 6 h; 280,000 compounds, 0.39% hits; further: nearly all actives have a fitted effect of over 55% in size
#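 K18 P301L tau (15 uM unlabeled/0.24 uM Alexa 594-labeled, final) + compound + heparin 20 uM final; 100 mM NaOAc pH 7; 6 hr 37 C; ThT 30 uM final added, 1 hr RT; FP ex 555/em 632 nm.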
# Numbers without * were called inactive; ? = inconclusive; / = no result given; [ ] = remark or other dose. Sampled rows, rich in hits. Any-hit rate of the full collection: about 7.3%. The call rests on the fitted dose curve; in most records, active means well fitted curve in the direction sought with a large enough effect; inconclusive means small, poorly fitted or top-dose-only effect, or another doubt; inactive means no such curve, though single readings can be large; an effect the other way counts as inactive or inconclusive. On the % scale 0 is the no-effect control and ±100 the full control effect; potency means the concentration at half of the fitted maximal effect.
SMILES,Tau fluor counter,RORgamma inh,Gal4-VP16 FLuc,Tau fibril ThT,Tau FP inhib
O=C(/C=C\c1ccccc1)Oc1cccc2cccnc12,-13.7%,1.41µM*,3.16µM*,-14.5%,3.3%
CN(CCCC(=O)Nc1ccncc1)S(=O)(=O)c1ccc(Cl)cc1,-7.2%,25.0%,15.8µM*,-0.3%,-9.0%
CC(=O)C1=C(C)NC(SCC(=O)c2ccc(Cl)cc2)=C(C#N)C1c1ccco1 (centres undefined),?,?,?,?,12.9%
CC1=C(C(=O)OCc2ccccc2)C(c2ccccc2Cl)NC(=O)N1CCCCCC(=O)O (centres undefined),/,1.78µM*,-10.0%,/,/
NC[C@@H]1O[C@@H](O[C@H]2[C@H](O)[C@H](O[C@@H]3O[C@H](CO)[C@@H](O)[C@H](N)[C@@H]3O)[C@@H](N)C[C@H]2N)[C@H](N)C[C@@H]1O,/,0.3%[2.98 µM],3.0%[17 µM],/,/
Cc1ccc(Cn2c(N/N=C/c3ccncc3)nc3c2c(=O)n(C)c(=O)n3C)cc1,?,-44.3%,10µM*,?,3.5%
CSC(=NC#N)N1CCN(C(=NC#N)SC)CC1,2.9%,14.9%,-14.0%[10 µM],5.5%,3.7%
O=C(CN(CCc1ccccc1)Cc1ccccc1)Oc1ccccc1P(=O)(O)O,/,69.6%,-13.9%,/,/
Oc1ccccc1-c1cc(-c2ccccc2Cl)[nH]n1,14.1µM*[quencher],4.47µM*,?,-5.4%,?
CC(C)[C@@H](CC(=O)N[C@@H]1CCNC[C@H]1C(=O)N[C@H](CC(=O)N[C@@H](CCC(=O)O)CC(=O)O)Cc1ccccc1)NC(=O)C[C@H](Cc1c[nH]c2ccccc12)NC(=O)[C@@H]1CNCC[C@H]1N,-9.1%,6.8%,-9.6%,-0.2%,0.4%
CCOC(=O)c1noc2nc(C)n(CC(=O)Nc3cc(Cl)ccc3OC)c(=O)c12,-5.5%,/,/,3.5%,-7.3%
Cc1ccc(/C=N/NC(=O)c2cccnc2)o1,-5.8%,-27.1%,-9.6%,-8.5%,-5.5%
S=C1NCCc2ccccc2C1c1ccccc1Cl (centres undefined),-13.4%,7.94µM*,3.55µM*,-3.6%,1.0%
O=C1O/C(=C/c2ccccc2)c2ccccc21,-16.3%,23.4%,-14.7%,-5.4%,-15.5%
O=C1CCCN1CCC(=O)N1CCCC(N2CCN(c3ccccc3F)CC2)C1 (centres undefined),/,-0.7%,4.3%,/,/
O=C(/C=C/c1cccnc1)c1ccc(O)cc1,-8.5%,12.6µM*,-87.8%,?,5.7%
CNc1cc(N2CCN(S(=O)(=O)N(C)C)CC2)ccc1[N+](=O)[O-],-2.0%,12.4%,-6.4%,15.8µM*,-2.0%
COc1cc(O)c(C(=O)/C=C/c2ccc(OC)c(O)c2)c(OC)c1,?,?,?,3.16µM*,-1.9%
Cc1cc(Cl)nc(-n2nc(C)cc2C)n1,-2.3%,3.55µM*,12.6µM*,-5.1%,-2.5%
COCCCNC1=C(Cl)C(=O)c2ccccc2C1=O,-12.4%,-28.2%,-17.5%,?,5.9%
O=C(O)CCCN1C(=O)/C(=C\C(Cl)=C\c2ccccc2)SC1=S,/,1.26µM*,1.58µM*,/,/
CCN(CC)CCn1c(NCc2cc(OC)ccc2OC)nc2ccccc21,-5.2%,?,16.2%,-2.1%,4.5%
Cc1ccc(NC(=O)c2cc(-c3ccccc3)nn2-c2ccccc2)cc1,-4.0%,8.0%[10 µM],?,-3.4%,3.8%
CCOc1ccccc1NC(=O)Cn1c(=O)n(Cc2ccc(OC)cc2)c(=O)c2oc3ccccc3c21,-4.0%,/,/,8.2%,-0.4%
COCc1nnc(NC(=O)c2ccc(S(=O)(=O)N3CCOCC3)cc2)o1,/,11.2µM*,20µM*,/,/
SMILES,Tau fluor counter,RORgamma inh,Gal4-VP16 FLuc,Tau fibril ThT,Tau FP inhib
Cc1nc2c(-c3ccc(F)cc3)cnn2c(N)c1-c1ccccc1,/,0.0447µM*,?,/,/
Cc1onc(-c2c(Cl)cccc2Cl)c1C(N)=S,4.4%,7.94µM*,?,4.5%,9.2%
Cc1ccc(C)c(NS(=O)(=O)c2cc3c(cc2Cl)NC(=O)CO3)c1,14.1µM*[quencher],/,/,-17.1%,2.3%
Cc1ccc(NC(=O)NC2CCCCCCC2)c(C)c1,/,-6.2%,-22.1%,/,/
CCOC(=O)N/N=C/c1cn(Cc2ccc(F)cc2)c2ccccc12,-11.3%,-7.9%,-4.5%,/,7.6%
COc1ccc(CNc2nc3ccccc3n2CCN2CCOCC2)cc1,5.3%,-8.8%,-3.0%,-3.6%,12.4%
CCCCCCCCCCOc1cc2c(=O)c(C(=O)OCC)c[nH]c2cc1OCC,/,7.1%,-4.2%,/,/
COC(=O)c1nn(C23CC4CC(CC(C4)C2)C3)c2c1C(=O)N(c1ccc(Br)cc1)C2=O,-4.1%,-13.1%,5.62µM*,-13.0%,-6.3%
CC1CCC2(C(=O)O)CCC3(C)C(=CCC4C3(C)CCC3[C@@]4(C)CC(O)C(O)[C@@]3(C)CO)C2C1C (some centres undefined),1.4%,-3.9%,0.9%,3.3%,-0.4%
CCc1ccc(NC(=O)CSC2=C(C#N)C(c3ccco3)C3=C(CCCC3=O)N2)cc1 (centres undefined),?,23.0%,-3.2%,-13.4%,-10.4%
C=C[C@@]1(C)CC(=O)[C@]2(O)[C@@]3(C)[C@@H](O)CCC(C)(C)[C@@H]3[C@H](O)[C@H](OC(C)=O)[C@@]2(C)O1,/,5.4%,-7.2%,/,/
CC(C)(C)c1ccc(C(=O)N2CCNCC2)cc1,-8.8%,-23.1%,-2.4%,-11.8%,-6.1%
O=C(Nc1nnc(C2=COCCO2)o1)c1ccc(Cl)cc1,-1.6%,0.631µM*,-88.0%,0.3%,4.0%
COc1ccc(OC)c(N/C(C)=C/C(=O)c2ccccc2)c1,-28.4%,26.5%,-15.0%,?,8.4%
O=C1C2C3C=CC(CC3)C2C(=O)N1c1ccc2c(c1)OCO2 (centres undefined),-5.5%,0.5%,-3.9%,-5.1%,-1.6%
Cc1cccc(NC(=O)CSc2nnc(NC(=O)CN3CCCCC3)s2)c1,0.5%,-20.4%,-3.6%,-0.7%,-0.6%
COc1ccc(C(C)C)cc1S(=O)(=O)NCCc1c(C)[nH]c2ccc(C)cc12,10µM*[quencher],/,/,?,?
CC(=O)NC(c1ccc(Cl)cc1Cl)c1ccc2cccnc2c1O (centres undefined),/,2µM*,1.78µM*,/,/
c1ccc(-c2nc3nc4ccccc4nc3n2Cc2ccco2)cc1,-10.3%,-90.8%,20µM*,?,-5.2%
CCOC(=O)C1=NN(C(=O)Cc2ccccc2)C(O)(c2ccc(Cl)cc2)C1 (centres undefined),4.7%,5.62µM*,10µM*,6.4%,?
CCc1cccc(NC(=O)Cn2c(=O)n(Cc3ccccc3)c(=O)c3c(C)c(C(=O)N(C)C)sc32)c1,-27.2%,/,/,15.3%,-13.5%
O=C(Nc1ccccc1)Nc1cc(OCC(F)(F)F)cc(OCC(F)(F)F)c1,?,?,15.8µM*,-15.3%,11.2µM*
NS(=O)(=O)c1ccc2c(c1)C1C=CCC1C(C1CC=CCC1)N2 (centres undefined),28.2µM*[quencher],-16.6%,-8.5%,35.5µM*,?
CCOC(=O)c1ccccc1NC(=O)Nc1cc2c(cc1N1CCCCC1)n(C)c(=O)n2C,-7.8%,/,/,-1.7%,-7.1%
Cc1c(/C=N/Nc2ccc(F)cc2)c(O)n(C)c(=O)c1C#N,-26.5%,17.5%,1.9%,14.1µM*,?
SMILES,Tau fluor counter,RORgamma inh,Gal4-VP16 FLuc,Tau fibril ThT,Tau FP inhib
COC(=O)c1ccc(-c2nc3cc(N)ccc3o2)cc1,-17.5%,-41.5%,-12.9%,5.01µM*,13.4%
COc1ccc(C)cc1Nc1n[n+](-c2ccccc2)c(-c2ccc(OC)c(OC)c2OC)s1,/,?,-14.9%,/,/
Cc1ccc(NC(=O)c2cc(-c3cccs3)nc3ccccc23)c(C)c1,-10.3%,/,/,3.6%,-2.9%
CCc1ccc(NC(=O)Cn2ncc3c(C)n(Cc4cccc(Cl)c4)c(C)c3c2=O)cc1,9.0%,/,/,9.1%,-1.7%
Cc1ccc(S(=O)(=O)/C(C#N)=C/c2c(N3CCN(Cc4ccccc4)CC3)nc3ccccn3c2=O)cc1,/,-7.8%,-10.4%,/,/
Cc1cc(C(=O)CN2C(=O)c3ccccc3S2(=O)=O)c(C)n1CC1CCCO1 (centres undefined),-4.9%,2.24µM*,8.91µM*,-5.1%,0.4%
CC(C)Oc1ccc(CNC(=S)Nc2ccccc2)cc1Cl,/,11.2µM*,11.2µM*,/,/

# Source: PubChem BioAssay (National Center for Advancing Translational Sciences (NCATS))
